Among the data in PubChem BioAssay (Tox21) are Potency and PLD induction values, retold here.

Results filed as inconclusive are left out. Entries that show only a call come without a potency. Active and inactive are the calls of the source. Unless noted, calls follow the shape of the dose curve; as a rule, active = well fitted curve in the direction sought with a large enough effect in the repeat runs; inconclusive = weak or mixed curves; inactive = no such curve, though single readings can be large; an effect the other way counts as inactive or inconclusive.

The nature of one assay: qHTS assay to identify small molecule phospholipidosis (PLD) inducers (AID 1259344; active = well fitted curve in the direction sought with a large enough effect; an effect the other way counts as inactive or inconclusive). The note with it: HepG2 phospholipidosis, LipidTOX Red imaging, 24 h; series mostly up to 38.3 µM. The gist of the method: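 Phospholipid accumulation was scored by imaging: fixed, Hoechst-counterstained HepG2 cells stained with LipidTOX Red after 24 h compound exposure at 37 C. Read-outs were pit count and pit intensity per well or per cell, with amiodarone and DMSO controls.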
For the compound `CC(C)=CCC1C(=O)N(c2ccccc2)N(c2ccccc2)C1=O`, the Potency entry was “inactive”.

Regarding `CC(C)=CCC/C(C)=C/CC/C(C)=C/CCC(=O)OC/C=C(\C)CCC=C(C)C`, the PLD induction is -0.0635% [at 1.53 µM] (inactive). Regarding `O[C@@H]1CO[C@H]2[C@@H]1OC[C@@H]2O`, the Potency entry is “inactive”. With `COc1cc(C(=O)NCCCCCC(=O)O)cc(OC)c1OC`, the Potency result was “inactive”. For `CCC1NC(=O)c2cc(S(N)(=O)=O)c(Cl)cc2N1` (stereo not drawn), the Potency result was “inactive”.

Regarding `CCn1cc(C(=O)O)c(=O)c2cc(F)c(N3CCNCC3)cc21`, the Potency entry is “inactive”. Take `CO[C@]1(NC(=O)CSC(F)F)C(=O)N2C(C(=O)O)=C(CSc3nnnn3CCO)CO[C@H]21`: the Potency result was “inactive”. The same measure, in the same setting: the same measure for `CC(=O)OCC(=O)NCCCOc1cccc(CN2CCCCC2)c1`: “inactive”; for `CCCCCC[C@@H](O)C/C=C\CCCCCCCC(=O)O`: “inactive”.

Consider `C[C@H]1c2cccc(O)c2C(O)=C2C(=O)[C@]3(O)C(O)=C(C(N)=O)C(=O)[C@@H](N(C)C)[C@@H]3[C@@H](O)[C@@H]21`, for which the Potency entry is “inactive”. With `CC1(C)[C@H](C(=O)O)N2C(=O)C[C@H]2S1(=O)=O`, the PLD induction was 7.08% [at 7.66 µM] (inactive). On to `CO/N=C(/C(=O)N[C@@H]1C(=O)N2C(C(=O)O)=C(COC(N)=O)CS[C@H]12)c1ccco1`, for which the Potency entry is “inactive”.

In the case of `O=C1c2ccccc2C(=O)C1c1ccc(Br)cc1`, the Potency entry was “inactive”.

A short description of a further assay: qHTS assay to identify small molecule HDAC inhibitors (AID 1259364). Also: nearly all actives have a fitted effect of over 45% in size. Also: potency is read from the fitted curve at half-maximal effect. The note with it: HCT-116 HDAC-Glo I/II luminescence, 2 h; series mostly up to 92.4 µM. The gist of the method: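 Luminescence read after 30 min room-temperature HDAC-Glo incubation measures cellular class I/II HDAC activity. Compounds were applied for 2 hr at 37 C to HCT-116 wild-type cells seeded the day before.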
In the case of `O=c1[nH]c2ccc(Cl)cc2o1`, the Potency result is “inactive”.

For `Cc1ccc(C(C)(C)O)cc1`, the Potency entry was “inactive”.

Turning to `CCCC(=O)C(=O)O`, the Potency result is “inactive”.

As for `CC(C)=CCC1C(=O)N(c2ccccc2)N(c2ccccc2)C1=O`, the Potency entry is “inactive”. The same measure, in the same setting: the same measure for `CCOC(=O)/C=C/C(=O)OCC`: “inactive”. On to `Cc1ccc(CO)cc1`, for which the Potency entry is “inactive”. On the same count and under the same terms, the same measure for `O=C(OC(=O)c1ccccc1)c1ccccc1`: “inactive”; for `CC(C)=CCC/C(C)=C/CC/C(C)=C/CCC(=O)OC/C=C(\C)CCC=C(C)C`: “inactive”. With `O[C@@H]1CO[C@H]2[C@@H]1OC[C@@H]2O`, the Potency entry was “inactive”. Same read-out and setting: the same measure for `CCCCC(CC)CN` (stereo not drawn): “inactive”. The same measure, in the same setting: the same measure for `COc1cc(C(=O)NCCCCCC(=O)O)cc(OC)c1OC`: “inactive”.

As to `CC(CCC(=O)O)C(=O)O` (stereo not drawn), the Potency entry was “inactive”. Take `CCC1NC(=O)c2cc(S(N)(=O)=O)c(Cl)cc2N1` (stereo not drawn): the Potency result was “inactive”. The same measure, in the same setting: the same measure for `O=C1NCCN1CCO`: “inactive”.

On to `C1COC1`, for which the Potency entry is “inactive”.

Turning to `CCn1cc(C(=O)O)c(=O)c2cc(F)c(N3CCNCC3)cc21`, the Potency result is “inactive”. Still for that read-out and setting: the same measure for `CO[C@]1(NC(=O)CSC(F)F)C(=O)N2C(C(=O)O)=C(CSc3nnnn3CCO)CO[C@H]21`: “inactive”. Turning to `O=C(O)CCCCCCCCCCCBr`, the Potency is 24.4 µM (active). Still for that read-out and setting: the same measure for `CCC(=O)OC`: “inactive”; for `CCC(C)(C)OC`: “inactive”. Regarding `CC(C)=CC(=O)C=C(C)C`, the Potency result is “inactive”. As to `CC(=O)OCC(=O)NCCCOc1cccc(CN2CCCCC2)c1`, the Potency entry is “inactive”.

Regarding `CCCCCCCCCI`, the Potency entry was “inactive”. In the case of `CCc1ccccc1`, the Potency result is “inactive”.

As to `Cc1ccccc1S`, the Potency entry is “inactive”.

As to `Cc1cscn1`, the Potency result is “inactive”. The same measure, in the same setting: the same measure for `N#CCc1ccc(Cl)cc1Cl`: “inactive”; for `CCCCCC[C@@H](O)C/C=C\CCCCCCCC(=O)O`: “inactive”; for `Cc1cc(C)c(N)cc1C`: “inactive”. Same read-out and setting: the same measure for `C=CC(C)(CCC=C(C)C)OC(=O)CC(C)C` (stereo not drawn): “inactive”. Still for that read-out and setting: the same measure for `O=C(/C=C/c1ccccc1)OCCc1ccccc1`: 30.6 µM (active); for `CCCCCCCCC(CCCCCC)C(=O)O` (stereo not drawn): “inactive”; for `Cc1ccco1`: “inactive”. For the compound `C[C@H]1c2cccc(O)c2C(O)=C2C(=O)[C@]3(O)C(O)=C(C(N)=O)C(=O)[C@@H](N(C)C)[C@@H]3[C@@H](O)[C@@H]21`, the Potency entry is “inactive”.

In the case of `CC1(C)[C@H](C(=O)O)N2C(=O)C[C@H]2S1(=O)=O`, the Potency entry was “inactive”. The same measure, in the same setting: the same measure for `CO/N=C(/C(=O)N[C@@H]1C(=O)N2C(C(=O)O)=C(COC(N)=O)CS[C@H]12)c1ccco1`: “inactive”; for `C=CC(=O)[O-].C=CC(=O)[O-].[Zn+2]`: “inactive”; for `O=C1c2ccccc2C(=O)C1c1ccc(Br)cc1`: 18.8 µM (active).

As to `CCC(OCCCOC)OC(C)=O` (stereo not drawn), the Potency entry was “inactive”.

For `COC(=O)CS`, the Potency is 26.3 µM (active).
